According to PubChem BioAssay:
Activity calls are given as the source filed them.

Experiments:
[1] = binders of probe aFSTL3 on microarray, primary screen, stem cell growth factor project, biochemical, small-molecule microarray, fluorescence 635/667 (AID 1064); settings: higher = more signal;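 further: measures binding of the biotinylated anti-FSTL3 antibody to printed compounds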
[2] = binders from COS7 lysate, DM2A8 probe, primary screen, torsin A project, cell lysate, small-molecule microarray, fluorescence 635/667 (AID 1065); settings: higher = more signal, COS7 lysate expressing mutant human TOR1A
[3] = binders of probe aFGF2 on microarray, primary screen, stem cell growth factor project, biochemical, small-molecule microarray, fluorescence 635/667 (AID 1067); settings: higher = more signal;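 further: measures binding of biotinylated aFGF2 protein to printed compounds on slides; z-score merges feature fluorescence and signal-to-noise across triplicate slides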
[4] = binders of probe aFGF10 on microarray, primary screen, stem cell growth factor project, biochemical, small-molecule microarray, fluorescence 635/667 (AID 1071); settings: higher = more signal;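 further: score merges 667 nm spot intensity and signal to noise from triplicate slides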
[5] = target: Neurogenic locus notch homolog protein 2 (Homo sapiens) (UniProt Q04721); test: Notch2 binders on small-molecule microarrays, primary screen, biochemical, small-molecule microarray, 635 nm fluorescence, stem cell growth factors (AID 1073); settings: Notch2 binding, higher = more signal
[6] = target: Pro-neuregulin-1, membrane-bound isoform (Homo sapiens) (UniProt Q02297); test: NRG1 binders on small-molecule microarrays, primary screen, psychiatric disease protein project, biochemical, small-molecule microarray, fluorescence 635/667 (AID 1075); settings: NRG1 binding, 635 nm fluorescence, higher = more signal;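 further: score combines 667 nm spot fluorescence with signal to noise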
[7] = system: Neuregulin-1 EGF-like domain; test: binders of neuregulin-1 EGF-like domain, primary screen, biochemical, small-molecule microarray, 635 nm fluorescence (AID 1081); settings: small-molecule microarray binding, higher = more signal;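 further: binding of the protein to compounds printed on small-molecule microarray slides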
[8] = FRG1 promoter luciferase signal modulators, primary screen, FRG1 inhibition for FSHD, cell-based, C2C12 myotubes, firefly/Renilla luciferase, luminescence (AID 1084); settings: higher = more signal, called active from +8 up or from −8 down
[9] = binders of probe aFST on microarray, primary screen, stem cell growth factor project, biochemical, small-molecule microarray, fluorescence 635/667 (AID 1086); settings: higher = more signal;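 further: score merges 667 nm fluorescence with signal-to-noise of each printed compound spot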
[10] = binders of probe aHhip on microarray, primary screen, stem cell growth factor project, biochemical, small-molecule microarray, fluorescence 635/667 (AID 1087); settings: higher = more signal;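 further: score merges spot fluorescence at 667nm with spot signal to noise ratio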
[11] = system: PRMT1 (protein arginine N-methyltransferase 1); test: PRMT1 binders on small-molecule microarrays, primary screen, biochemical, small-molecule microarray, 635 nm fluorescence (AID 1088); settings: small-molecule microarray binding, higher = more signal;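 further: binding of Prmt1 protein to compounds spotted on small-molecule microarray slides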
[12] = yeast growth modulation, basal conditions, primary screen, YJM789 clinical isolate, OD600, 24 h (AID 1089);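 further: growth of clinical yeast isolate S. cerevisiae YJM 789 seeded 1000 cells per well; test concentration not given here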; settings: S. cerevisiae YJM789 growth, higher = more signal, called active from +8 up or from −8 down
[13] = fission yeast growth modulation, primary screen, strain 972, OD600, 24 h, no modulator (AID 1090);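 further: basal condition with compound alone and no growth modifier present; test concentration not given here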; settings: S. pombe 972 growth, higher = more signal, called active from +8 up or from −8 down
[14] = S. cerevisiae growth modulation with rapamycin, primary screen, strain BY4716, OD600, 96 h (AID 1091); settings: higher = more signal, called active from +8 up or from −8 down; further: test concentration not given here
[15] = target: Torsin-1A-interacting protein 2 (Homo sapiens) (UniProt Q8NFQ8); test: LULL1 binders on small-molecule microarray, primary screen, cell lysate, human LULL1 lysate, 635/667 nm fluorescence (AID 1092); settings: hLULL1 lysate binding, 635 nm fluorescence, higher = more signal;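 further: probe is lysate of COS7 cells overexpressing human LULL1; score merges per-feature 667 nm fluorescence with signal-to-noise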
[16] = E. coli growth modulation, two-sided OD650, primary screen, E. coli filamentation project, strain DRC41, 24 h (AID 1093); settings: OD650, 24 h, higher = more signal, called active from +8 up or from −8 down;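 further: MC1000 strain lacking acrAB efflux and sulA so SOS filamentation is blocked; test concentration not given here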
[17] = small-molecule microarray binders of probe aLefty2, primary screen, biochemical, biotinylated probe, 635/667 nm fluorescence (AID 1094); settings: higher = more signal;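 further: score merges spot fluorescence near 667 nm with spot signal-to-noise ratio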
[18] = system: Noggin (protein binding on small-molecule microarray); test: Noggin binders on small-molecule microarray, primary screen, biochemical, 635/667 nm fluorescence (AID 1095); settings: 635 nm fluorescence, higher = more signal;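 further: score merges 667 nm feature fluorescence with signal to noise over triplicate slides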
[19] = target: Neurogenic locus notch homolog protein 3 (Homo sapiens) (UniProt Q9UM47); test: NOTCH3 binders on small-molecule microarray, primary screen, biochemical, 635/667 nm fluorescence (AID 1096); settings: NOTCH3 binding, 635 nm fluorescence, higher = more signal
[20] = small-molecule microarray binders of probe aEGFR, primary screen, biochemical, biotinylated probe, 635/667 nm fluorescence (AID 1097); settings: higher = more signal;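 further: probe is a biotinylated anti-EGFR antibody binding compounds printed on slides; score combines fluorescence near 667 nm and signal to noise of each spot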

Torsin-1A-interacting protein 2 (Homo sapiens), sequence (Q8NFQ8 whole entry, looked up): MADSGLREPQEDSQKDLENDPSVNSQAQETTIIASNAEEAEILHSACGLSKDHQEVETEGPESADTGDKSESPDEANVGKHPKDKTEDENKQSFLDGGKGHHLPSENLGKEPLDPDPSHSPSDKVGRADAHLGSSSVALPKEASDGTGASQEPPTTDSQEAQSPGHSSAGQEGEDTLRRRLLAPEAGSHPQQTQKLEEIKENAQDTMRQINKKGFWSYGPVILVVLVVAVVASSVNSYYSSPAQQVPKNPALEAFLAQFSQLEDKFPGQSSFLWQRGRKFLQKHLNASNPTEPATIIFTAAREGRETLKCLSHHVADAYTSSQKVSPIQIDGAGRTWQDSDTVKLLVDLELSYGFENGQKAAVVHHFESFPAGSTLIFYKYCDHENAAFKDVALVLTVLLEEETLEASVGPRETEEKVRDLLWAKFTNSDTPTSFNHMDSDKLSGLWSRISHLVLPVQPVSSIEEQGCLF
Pro-neuregulin-1, membrane-bound isoform (Homo sapiens), sequence (Q02297 whole entry, looked up, the tested form may be a part, canonical isoform): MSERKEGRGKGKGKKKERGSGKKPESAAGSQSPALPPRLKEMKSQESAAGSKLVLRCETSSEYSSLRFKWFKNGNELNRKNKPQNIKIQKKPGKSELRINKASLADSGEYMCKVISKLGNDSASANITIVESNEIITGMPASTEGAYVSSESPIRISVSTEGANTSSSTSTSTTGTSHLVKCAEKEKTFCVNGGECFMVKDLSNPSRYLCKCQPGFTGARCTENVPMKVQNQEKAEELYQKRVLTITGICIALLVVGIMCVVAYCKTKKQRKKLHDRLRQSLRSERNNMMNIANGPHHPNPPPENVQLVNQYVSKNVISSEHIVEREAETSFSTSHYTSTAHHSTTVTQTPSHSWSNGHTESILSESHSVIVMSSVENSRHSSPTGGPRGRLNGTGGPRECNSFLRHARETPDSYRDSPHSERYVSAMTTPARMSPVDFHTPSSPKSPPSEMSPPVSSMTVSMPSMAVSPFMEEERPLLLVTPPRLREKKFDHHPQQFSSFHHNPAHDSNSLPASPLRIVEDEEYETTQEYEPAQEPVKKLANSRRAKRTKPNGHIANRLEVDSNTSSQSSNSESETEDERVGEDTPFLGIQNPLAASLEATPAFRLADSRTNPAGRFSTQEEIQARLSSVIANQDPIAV
Neurogenic locus notch homolog protein 2 (Homo sapiens), sequence (Q04721 whole entry, looked up, canonical isoform): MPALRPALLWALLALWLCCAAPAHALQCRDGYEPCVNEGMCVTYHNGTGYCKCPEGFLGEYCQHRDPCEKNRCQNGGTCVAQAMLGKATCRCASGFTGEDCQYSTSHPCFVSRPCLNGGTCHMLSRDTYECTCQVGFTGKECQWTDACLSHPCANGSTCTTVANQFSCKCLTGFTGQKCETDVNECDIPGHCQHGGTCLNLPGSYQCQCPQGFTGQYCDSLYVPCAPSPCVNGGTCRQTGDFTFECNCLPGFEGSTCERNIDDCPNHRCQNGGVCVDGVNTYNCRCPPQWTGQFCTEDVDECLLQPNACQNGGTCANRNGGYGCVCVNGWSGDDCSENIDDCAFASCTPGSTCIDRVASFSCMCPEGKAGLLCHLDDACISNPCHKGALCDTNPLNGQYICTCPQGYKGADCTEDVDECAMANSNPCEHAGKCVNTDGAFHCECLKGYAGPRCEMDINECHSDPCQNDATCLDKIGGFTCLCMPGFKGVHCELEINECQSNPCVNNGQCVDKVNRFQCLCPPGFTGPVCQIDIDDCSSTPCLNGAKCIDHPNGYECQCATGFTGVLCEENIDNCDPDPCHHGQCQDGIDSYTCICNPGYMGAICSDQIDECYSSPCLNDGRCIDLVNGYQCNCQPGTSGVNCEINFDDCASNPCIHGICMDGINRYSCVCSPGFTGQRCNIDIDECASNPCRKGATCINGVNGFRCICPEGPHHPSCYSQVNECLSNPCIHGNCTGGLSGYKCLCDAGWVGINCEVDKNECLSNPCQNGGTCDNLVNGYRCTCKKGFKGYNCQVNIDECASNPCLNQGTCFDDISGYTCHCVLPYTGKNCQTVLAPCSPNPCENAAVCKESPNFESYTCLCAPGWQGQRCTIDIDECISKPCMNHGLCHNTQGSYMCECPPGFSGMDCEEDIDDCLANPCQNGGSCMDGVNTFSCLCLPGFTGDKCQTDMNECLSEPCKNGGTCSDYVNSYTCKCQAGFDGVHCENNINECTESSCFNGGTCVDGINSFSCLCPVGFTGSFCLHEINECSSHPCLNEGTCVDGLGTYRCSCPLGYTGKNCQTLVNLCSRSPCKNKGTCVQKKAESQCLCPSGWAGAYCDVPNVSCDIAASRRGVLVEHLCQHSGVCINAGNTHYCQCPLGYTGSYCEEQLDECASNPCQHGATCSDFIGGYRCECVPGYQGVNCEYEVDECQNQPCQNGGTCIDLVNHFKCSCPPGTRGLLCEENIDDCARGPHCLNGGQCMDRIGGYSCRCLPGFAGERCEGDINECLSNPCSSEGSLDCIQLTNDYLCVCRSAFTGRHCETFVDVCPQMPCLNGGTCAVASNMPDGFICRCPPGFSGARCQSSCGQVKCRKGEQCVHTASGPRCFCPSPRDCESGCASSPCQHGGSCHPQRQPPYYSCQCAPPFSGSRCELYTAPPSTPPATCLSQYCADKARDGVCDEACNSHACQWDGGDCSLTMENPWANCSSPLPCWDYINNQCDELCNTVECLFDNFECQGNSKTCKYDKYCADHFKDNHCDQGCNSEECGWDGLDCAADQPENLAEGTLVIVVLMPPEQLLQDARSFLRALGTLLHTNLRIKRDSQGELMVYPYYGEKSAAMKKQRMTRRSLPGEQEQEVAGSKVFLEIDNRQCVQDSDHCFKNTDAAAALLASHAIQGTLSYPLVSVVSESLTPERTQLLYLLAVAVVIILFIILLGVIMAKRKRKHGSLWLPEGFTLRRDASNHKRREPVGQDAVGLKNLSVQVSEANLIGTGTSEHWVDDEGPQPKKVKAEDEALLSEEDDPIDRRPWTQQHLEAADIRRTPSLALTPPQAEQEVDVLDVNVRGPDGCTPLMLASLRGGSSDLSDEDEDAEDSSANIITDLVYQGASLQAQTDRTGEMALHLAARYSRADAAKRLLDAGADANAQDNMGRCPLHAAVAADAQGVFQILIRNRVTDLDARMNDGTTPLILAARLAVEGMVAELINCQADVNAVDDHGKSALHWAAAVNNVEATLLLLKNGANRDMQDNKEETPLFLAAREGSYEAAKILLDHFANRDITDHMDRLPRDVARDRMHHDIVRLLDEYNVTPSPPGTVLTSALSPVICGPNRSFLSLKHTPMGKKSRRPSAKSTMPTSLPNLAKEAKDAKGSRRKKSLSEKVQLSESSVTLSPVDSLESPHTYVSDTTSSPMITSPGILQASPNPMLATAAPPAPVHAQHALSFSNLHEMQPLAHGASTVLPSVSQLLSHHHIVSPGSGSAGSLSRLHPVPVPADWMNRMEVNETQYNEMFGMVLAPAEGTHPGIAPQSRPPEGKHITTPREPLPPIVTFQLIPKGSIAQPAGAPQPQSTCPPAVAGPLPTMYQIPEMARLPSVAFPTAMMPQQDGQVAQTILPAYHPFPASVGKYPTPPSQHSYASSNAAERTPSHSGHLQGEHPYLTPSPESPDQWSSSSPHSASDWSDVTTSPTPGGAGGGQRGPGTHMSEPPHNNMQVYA

Structure (SMILES) | composite z-score [1] | composite z-score [2] | composite z-score [3] | composite z-score [4] | composite z-score [5] | composite z-score [6] | composite z-score [7] | z-score [8] | composite z-score [9] | composite z-score [10] | composite z-score [11] | z-score [12] | z-score [13] | z-score [14] | composite z-score [15] | z-score [16] | composite z-score [17] | composite z-score [18] | composite z-score [19] | composite z-score [20]
CO[C@@H]1COC(=O)CC=C[C@@H](C)[C@@H]2C=C[C@H](O)[C@@H](COC(=O)CC=C[C@H]1C)O2 | -0.304 | 1.7 | -0.192 | -0.14 | -0.703 | -0.421 | 0.824 | -0.715 (inactive) | -0.245 | 0.0714 | 1.56 | -0.48 (inactive) | -0.636 (inactive) | -0.922 (inactive) | -0.664 | 0.713 (inactive) | -0.123 | 1.47 | 0.276 | 0.0651
COC(=O)CC=C[C@@H](C)[C@@H](C=NO[C@H](C)c1cn([C@H](CO)Cc2ccccc2)nn1)OC | -0.42 | 0.44 | -0.0867 | 0.257 | -0.0484 | -0.0545 | 0.516 | 0.0621 (inactive) | 0.0782 | 0.189 | 1.14 | -0.14 (inactive) | -0.617 (inactive) | -0.0624 (inactive) | 0.169 | 0.0673 (inactive) | -0.12 | 1.37 | 0.614 | 0.0556
CCOC(=O)[C@H](CC(C)C)NC(=O)CCC1CC(OC(=O)NCc2cccc3ccccc23)CC2(CCCC(COC(=O)NCCCN3CCCC3=O)O2)O1 (stereo not given in full) | -0.494 | 0.129 | -0.131 | 0.208 | 0.755 | 0.466 | 0.953 | 1.74 (inactive) | 0.253 | -0.212 | 1.4 | -0.139 (inactive) | 0.409 (inactive) | -0.224 (inactive) | 1.68 | -0.165 (inactive) | -0.0998 | 0.822 | 1.12 | -0.0238
CCCCC#C[C@@H]1C=C[C@H](OC(C)=O)[C@@H](COC(C)=O)O1 | -0.515 | 0.37 | -0.112 | 0.319 | 0.617 | 0.304 | 0.0329 | -1.28 (inactive) | 0.0643 | -0.134 | 0.59 | 0.248 (inactive) | -3.45 (inactive) | -1.25 (inactive) | 0.456 | 0.325 (inactive) | -0.116 | 0.216 | 0.848 | 0.0251
CCOC(=O)[C@H](Cc1ccccc1)NC(=O)CCC1CC(OC(=O)NCCc2ccc(F)cc2)CC2(CCCC(COC(=O)NCCCN3CCCC3=O)O2)O1 (stereo not given in full) | -0.478 | 0.291 | -0.0628 | 0.328 | 1.16 | 0.533 | 0.394 | -1.9 (inactive) | 0.326 | -0.0994 | 1.37 | -1.68 (inactive) | -0.574 (inactive) | 0.674 (inactive) | 2 | -0.806 (inactive) | -0.0986 | 0.373 | 1.14 | 0.006
